Measurements taken from ChEMBL document CHEMBL3988442, “University of Dundee, Small-Polar-MMV Screening Library” (2021).
Among all 48,000 compounds or so, about 13,000 (27%) showed an effect of 50% or more. This is one part of the list.

The compounds below were run on Wolbachia pipientis (assay: Anti-Wolbachia Cell-Based Screen). Settings: 5 µM.
Format: functional
Set-up: scale not given: in the data most compounds retested in dose-response had high values
With `O=C(Cn1cccnc1=O)NC(Cc1ccsc1)c1nccs1` (stereo not drawn) the “Percent Effect” value was 149.8%.
For `CCCn1[nH]cc/c1=N\C(=O)CN1CCc2cnc(CC)nc2C1`, the “Percent Effect” value was 1.642%.
With `Cc1cccc(C2CCCN(C(=O)C3CCN(CC(N)=O)CC3)C2)c1` (stereo not drawn) the “Percent Effect” value was -11.42%.
In the case of `CC(C)(C)c1cc(CN2CCOC(CN)C2)n[nH]1` (stereo not drawn), the “Percent Effect” value is reported as -6.517%.
In the case of `CCN(CC)CCNC(=O)CCc1c(C)nn(-c2ccccc2Cl)c1C`, the “Percent Effect” value is reported as 121.6%.
With `CN1CCC(Cc2noc(-c3cccc(Oc4ncccn4)c3)n2)CC1` the “Percent Effect” value was 7.717%.
For `O=C(NCC(O)Cc1ccccc1)c1ccc2[nH]c(=O)[nH]c2c1` (stereo not drawn), the “Percent Effect” value was 124%.
`Cc1cc(NC(N)=O)ccc1OCC(F)(F)F` was tested, and the “Percent Effect” value was 6.991%.
In the case of `Oc1cc(CN2CCCCC2c2cccnc2)nc2c(F)cccc12` (stereo not drawn), the “Percent Effect” value is reported as -16.88%.
In the case of `Cc1cc(C)n(CC(C)NC(=O)c2cc(CN3CCC(O)CC3)on2)n1` (stereo not drawn), the “Percent Effect” value is reported as -12.5%.
With `CNC[C@H]1CC[C@H](c2cc(CN(C)C(=O)c3cnccn3)n(C)n2)CC1.Cl` the “Percent Effect” value was 49.34%.
With `CC(C(=O)N1CCn2cncc2C1)N1CCCC1` (stereo not drawn) the “Percent Effect” value was 4.282%.
With `Cc1cnc(CN2CCCC2c2noc(C)n2)cn1` (stereo not drawn) the “Percent Effect” value was -5.918%.
In the case of `O=C1CO[C@H]2CN(Cc3ccc(C(F)(F)F)cc3)C[C@H]2N1`, the “Percent Effect” value is reported as -16.85%.
In the case of `CC1CCCCN1C(=O)c1ccc2c(c1)OCCCO2` (stereo not drawn), the “Percent Effect” value is reported as -1.264%.
With `CCS(=O)(=O)N1Cc2ncn(C)c2C(COCC2CCOCC2)C1.O=C(O)C(F)(F)F` (stereo not drawn) the “Percent Effect” value was -11.73%.
With `c1ncc(-c2cn(CCSc3cnn[nH]3)nn2)cn1` the “Percent Effect” value was -12.65%.
In the case of `CNC(=O)C(C)(C)N1CCC[C@H]1C(=O)NCCN1CCCC1.Cl.Cl`, the “Percent Effect” value is reported as 7.406%.
`CC(C)(C)c1cc(C[C@H]2CNCC[C@H]2CC(=O)N2CCCCC2)no1` was tested, and the “Percent Effect” value was 3.52%.
In the case of `CCC1CN(CC(=O)N2CCCC2)CCN1CCOC` (stereo not drawn), the “Percent Effect” value is reported as 124%.
For `O=C(NCC1(N2CCOCC2)CCSC1)Nc1ccncc1` (stereo not drawn), the “Percent Effect” value was -3.46%.
With `CCC1c2ccc(C)n2CCN1C(=O)Cn1cnc2sc(C)cc2c1=O` (stereo not drawn) the “Percent Effect” value was 132.6%.
In the case of `Cn1cccc1C(=O)N1CCc2ncc(Cn3cccn3)n2CC1`, the “Percent Effect” value is reported as -10.36%.
`COC(=O)c1sccc1S(=O)(=O)N1CCC(Oc2cccnn2)CC1` was tested, and the “Percent Effect” value was 13.23%.
For `COCCOc1ccc(NC(=O)N(C)Cc2ccsc2)cn1`, the “Percent Effect” value was -6.376%.
With `C[C@@H]1CN(C(=O)c2nc3ccc(Cl)cn3c2-c2ncc[nH]2)C[C@H](C)O1` the “Percent Effect” value was 103.5%.
`CCc1nnc(N2C[C@@H](CN(C)CCO)[C@@H](CO)C2)s1` was tested, and the “Percent Effect” value was -3.241%.
With `COc1c(CNC2CCN(c3ncccn3)CC2)c(C(C)C)nn1C` the “Percent Effect” value was -7.484%.
For `O=S(=O)(Cc1ccc(F)cc1)N1CCN(CC(O)C2CC2)CC1` (stereo not drawn), the “Percent Effect” value was -13.11%.
In the case of `Cc1nnsc1C(=O)N1CC[C@H](c2ccccc2)[C@@H]2[C@H]1CCCCN2C`, the “Percent Effect” value is reported as 109%.
With `Cc1ccc(CC2COCCN(S(C)(=O)=O)C2)nc1` (stereo not drawn) the “Percent Effect” value was 84.13%.
In the case of `CCC(OC)C(=O)NCc1cc2n(n1)CCCN(C1CCCCC1)C2` (stereo not drawn), the “Percent Effect” value is reported as 113.3%.
For `c1cnc(NCc2n[nH]c3c2CCN(Cc2cccnc2)C3)nc1`, the “Percent Effect” value was -6.284%.
For `CN1CCCc2cc(-c3cncn3CCNC3CCS(=O)(=O)C3)ccc21.Cl` (stereo not drawn), the “Percent Effect” value was 82.25%.
In the case of `CNc1nc(CNC(=O)Nc2ccccc2SC)cs1`, the “Percent Effect” value is reported as 0.4301%.
In the case of `O=C(c1coc(-c2ccccc2)n1)N1CCCC1`, the “Percent Effect” value is reported as 6.616%.
With `O=C(O)C(F)(F)F.O=C(c1ccoc1)N1CCC2(CCC(=O)N2Cc2ccncc2)CC1` the “Percent Effect” value was 2.988%.
In the case of `COc1cccc(CN2CCN(C(=O)CN3CCOCC3)CC2)n1`, the “Percent Effect” value is reported as -0.8074%.
In the case of `CNC(=O)c1cccc(C2CNCCN2C(=O)C2CCNCC2)c1` (stereo not drawn), the “Percent Effect” value is reported as 105.9%.
In the case of `Cc1ccccc1C1(C(=O)N2CCCC(n3cncn3)C2)CC1` (stereo not drawn), the “Percent Effect” value is reported as 122.4%.
In the case of `Cn1cc(S(=O)(=O)N2CCN(S(=O)(=O)c3ccc(Br)s3)CC2)cn1`, the “Percent Effect” value is reported as 96.55%.
With `CCOC1CC2(CCN(C(=O)COC)CC2)c2cc(F)ccc21` (stereo not drawn) the “Percent Effect” value was -4.976%.
`Cc1cccc(CN2CCc3c(nc(N4CCC(C)CC4)[nH]c3=O)C2)n1` was tested, and the “Percent Effect” value was -8.966%.
In the case of `Cc1nn(C)c(C)c1C1COCCN1C(=O)Cc1cccc(F)c1` (stereo not drawn), the “Percent Effect” value is reported as -20.34%.
With `CCC1CCCCN1C(=O)CCn1cnc2sccc2c1=O` (stereo not drawn) the “Percent Effect” value was 3.224%.
For `O=C(Cc1cccc(F)c1)NCCNCc1ccc2c(c1)CCO2`, the “Percent Effect” value was -2.552%.
`c1csc(-c2cc(CN3CCN(c4cnccn4)CC3)no2)c1` was tested, and the “Percent Effect” value was -0.0676%.
In the case of `Cn1cnc2c1CCN(CCOc1ccc3c(c1)CCC(=O)N3)C2`, the “Percent Effect” value is reported as -6.768%.
In the case of `Cc1nn(C)c(N(C)C)c1CNCc1ccc(Cn2cccn2)cc1`, the “Percent Effect” value is reported as 10.8%.
For `O=C(c1ccc(C(F)(F)F)cc1)C1CCCN(C(=O)Cn2cnnn2)C1` (stereo not drawn), the “Percent Effect” value was -1.796%.
With `COc1ccc(C(C(=O)O)N2CCN(C3CCCCC3)CC2)cc1OC` (stereo not drawn) the “Percent Effect” value was -12.55%.
With `O=C(NCC1CCCOC1)c1ccc(-c2ccccc2)[nH]c1=O` (stereo not drawn) the “Percent Effect” value was 111.2%.
For `CSC1(CNc2ncc(Br)cn2)CCOCC1`, the “Percent Effect” value was -8.791%.
